Source: PubChem
TMEM16A act: TMEM16A chloride channel activators or potentiators, primary screen, cell-based, HTS | Anoctamin-1 (Mus musculus), Q8BHY3 | HEK293 TMEM16A/YFP-H148Q/I152L, iodide quench fluorescence; stronger effect = lower value | B-score at 10 µM | 340,000 compounds, 0.3% hits | AID 623877, 2012;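 active means fluorescence-ratio B-score plate-corrected deviation score at least 3 library SD below zero, with starting fluorescence score within 5 deviations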;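 further: channel opened by trigger with iodide after compound preincubation; score built on the fluorescence ratio of max minus min over baseline; more negative score means more quench and so TMEM16A activation or potentiation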
Kir21 block: inhibitors of mouse Kir2.1 inward-rectifier potassium channel. Inward rectifier potassium channel 2 (Mus musculus), P35561. HEK293-Kir2.1, FluxOR thallium flux fluorescence; stronger effect = lower value. B-score at 10 µM. 310,000 compounds, 0.85% hits. AID 1672, 2009;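 active means fluorescence ratio B-score at or below minus 3 SD of library scores, with starting-brightness B-score within 2 SD, cut at about -4.2 in these data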;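 further: channel flux triggered by added potassium and thallium sulfate stimulus; B-score of peak minus minimum fluorescence over baseline after thallium stimulus; more negative B-score means stronger Kir2.1 block with less thallium influx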
Target sequence (P35561 whole entry, looked up): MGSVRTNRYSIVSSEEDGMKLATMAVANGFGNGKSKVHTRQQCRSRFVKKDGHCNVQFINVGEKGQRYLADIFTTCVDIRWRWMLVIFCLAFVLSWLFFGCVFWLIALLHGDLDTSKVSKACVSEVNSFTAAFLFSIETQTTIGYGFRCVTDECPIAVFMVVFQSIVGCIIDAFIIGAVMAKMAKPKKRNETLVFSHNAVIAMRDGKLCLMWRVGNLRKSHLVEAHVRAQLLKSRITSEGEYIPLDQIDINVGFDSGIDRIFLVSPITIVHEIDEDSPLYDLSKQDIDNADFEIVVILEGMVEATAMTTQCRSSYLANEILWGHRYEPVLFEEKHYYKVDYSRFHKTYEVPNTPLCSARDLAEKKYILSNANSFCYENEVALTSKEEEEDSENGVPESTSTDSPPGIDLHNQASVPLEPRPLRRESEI
KCNK3 inh: human KCNK3 channel inhibitors, primary screen, CHO cells, FluxOR thallium flux, B-score; Potassium channel subfamily K member 3 (Homo sapiens), O14649; FluxOR fluorescence; stronger effect = lower value; B-score at 10 µM; 340,000 compounds, 0.84% hits; AID 602410, 2012;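 active means B-score under library mean minus 4 SD, starting fluorescence ratio at most library mean plus 5 SD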;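 further: more negative B-score means stronger inhibition of thallium flux through KCNK3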
TMEM16A inh: TMEM16A chloride channel inhibitors, primary screen, cell-based, HTS. HEK293 TMEM16A/YFP iodide influx fluorescence, ionomycin. 310,000 compounds, 1.2% hits. normalized B-score (activity score, 25-100; higher = stronger inhibition) at 10 µM. Anoctamin-1 (Mus musculus), Q8BHY3;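 active means ratio plate-corrected score three or more library SD toward inhibition, starting fluorescence score within five deviations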;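 further: score derived from kinetic fluorescence span divided by baseline fluorescence per well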
KCNK9 block: KCNK9 potassium channel inhibitors, primary screen, HEK293 cells, thallium flux. Potassium channel subfamily K member 9 (Homo sapiens), Q9NPC2. FluxOR thallium flux fluorescence; stronger effect = lower value. B-score at 10 µM. 310,000 compounds, 1.2% hits. AID 488922, 2010;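 active means ratio B-score over 3 SD below the library mean, with starting fluorescence within 5 SD of its mean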;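 further: negative B-score means less thallium flux so channel inhibition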
KCNK9 inh conf: KCNK9 potassium channel inhibitors, confirmation, HEK293 cells, thallium flux, duplicate; AID 492992, 2010; shares compounds with KCNK9 block; FluxOR thallium flux fluorescence; inhibition, % at 10 µM; 4,900 compounds, 43% hits;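 active means thallium signal inhibited by more than 5 SD of the compound-free buffer control wells, on both duplicate plates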;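 further: 0% = assay buffer control wells without compound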
Kir2-1 spec: mouse Kir2.1 channel inhibition, confirmation, selectivity assay for KCNK9 modulator project, cell-based, HEK293, thallium flux | shares compounds with KCNK9 block | Kir2.1 cells, FluxOR thallium flux fluorescence | inhibition, % at 10 µM | 4,900 compounds, 4% hits | AID 492993, 2010;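 active means thallium signal drop more than 5 SD beyond the mean of the no-compound control wells, seen in both duplicate plates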;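 further: signal is fluorescence rise after thallium addition divided by baseline fluorescence; plate controls were assay buffer only for no effect and full block by chlorpromazine control for full effect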
HEK293 Tl ctr: thallium flux in non-induced HEK293 cells, confirmation, counter-screen for KCNK9 inhibitor project, cell-based, second counter screen, non-induced KCNK9-HEK293 | AID 492997, 2010 | FluxOR thallium flux | shares compounds with KCNK9 block | 4,900 compounds, 40% hits | inhibition, % at 10 µM;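 active means thallium signal drop beyond 5 SD of the untreated control mean, on both duplicate plates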;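 further: plate controls were buffer only IC0 wells for no effect and SID17386958 at its maximal inhibitory level for full effect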
KCNK3 confirm: retest of human KCNK3 channel inhibitors, confirmation, CHO cells, FluxOR thallium flux, triplicate | shares compounds with KCNK3 inh | ratio percent of control, % at 10 µM | FluxOR fluorescence; 0% buffer, 100% carvedilol maximal block | 2,400 compounds, 99% hits | AID 651638, 2012;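 active means ratio percent of control, averaged over triplicates, above buffer control mean plus 5 SD, cut at about 64% in these data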;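 further: ratio is the fluorescence rise from min to max over baseline after thallium stimulus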
KCNK3 uninduced: thallium flux inhibition in non-induced cells, primary screen, counter-screen for KCNK3 inhibitor project, cell-based, non-induced KCNK3 line, FluxOR thallium, triplicate. shares compounds with KCNK3 inh. non-induced KCNK3 parental cells; stronger effect = lower value. thallium flux ratio (lower = more inhibition) at 10 µM. 2,400 compounds, 40% hits;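 active means thallium flux ratio, averaged over three wells, more than 5 SD below the buffer control mean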;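 further: host cells are CHO cells without KCNK3 induction; ratio is peak minus trough fluorescence over baseline then normalized to buffer controls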
Numbers without * were called inactive; i = inactive; · = no result shown. An excerpt weighted towards active compounds, which were near 3.5% of everything screened.

SMILES	TMEM16A act	Kir21 block	KCNK3 inh	TMEM16A inh	KCNK9 block	KCNK9 inh conf	Kir2-1 spec	HEK293 Tl ctr	KCNK3 confirm	KCNK3 uninduced
Cc1sc2nc(C3CC3)nc(N3CCN(C(=O)c4ccccc4F)CC3)c2c1C	i	0.76	-12*	i	-13*	i	i	28%*	114*	0.14*
c1ccc(COC2CCCN(Cc3nc(Cc4ccccc4)no3)C2)cc1 (stereo not drawn)	i	-1.1	i	i	i	i	i	i	·	·
COc1cc(Cl)ccc1OCc1cc(C(=O)NCC(C)c2ccccc2)no1 (stereo not drawn)	i	0.1	i	i	i	i	i	i	·	·
Cc1ccc(NC(=O)CN(c2ccc(Cl)cc2)S(=O)(=O)c2cc([N+](=O)[O-])ccc2Cl)c(C)c1	i	-1.7	-15*	i	-14*	62%*	i	36%*	115*	i
CCOC(=O)c1c(NC(=O)CSc2nnc(C)c(=O)[nH]2)sc(C)c1-c1ccc(C)cc1	i	0.03	i	i	i	i	i	i	·	·
Cc1cc(-c2ccc(C(C)C)c(S(=O)(=O)N3CCC(C)CC3)c2)on1	i	-0.02	-17*	i	-17*	66%*	i	53%*	75*	i
Fc1ccccc1OCC1CCCN(Cc2nc(CC3CC3)no2)C1 (stereo not drawn)	i	0.06	i	i	i	i	i	i	·	·
COc1cc(/C=C/C(=O)c2ccc(NS(=O)(=O)c3ccc(C)cc3)cc2)ccc1OC(F)F	i	-0.06	i	i	i	i	i	i	·	·
CC(C)C1OC(c2cccc(NC(=O)c3cccs3)c2)OCC1(C)C (stereo not drawn)	i	1.3	-9.5*	i	-8.5*	50%*	i	44%*	114*	0.16*
CCC(C)n1c(SCC(=O)Nc2cc(C)on2)nc2ccccc2c1=O (stereo not drawn)	i	0.03	i	i	i	·	·	·	·	·
Cc1sc2nc(C3CC3)nc(N3CCN(C(=O)c4ccc(F)cc4)CC3)c2c1C	i	1.1	-13*	i	-14*	29%*	i	28%*	92*	i
COc1ccccc1/C=C/C=N\N1CCN(Cc2ccccc2Cl)CC1	i	1.1	i	i	i	i	i	i	·	·
Cn1nc(-c2ccccc2)c(C#N)c1Sc1cccc(Cl)c1	i	-0.1	-9.1*	i	-11*	55%*	i	52%*	113*	0.15*
Cc1ccc(COn2c(-c3ccc(Cl)cc3Cl)nc3ncccc32)cc1	i	-5.1*	-9.6*	i	-11*	56%*	i	42%*	120*	0.15*
c1ccc(OCc2noc(CN3CCC(C4CCCCC4)C3)n2)cc1 (stereo not drawn)	i	0.78	i	i	i	i	i	i	·	·
COc1ccc(CN2CCN(Cc3ccc(C(F)(F)F)cc3)CC2)c(OC)c1	i	-2.4	i	i	i	·	·	·	·	·
